Data: article PMC4336329 (PLoS ONE, 2015)
Out of some 310,000 compounds screened, about 2,200 (0.71%) showed an effect of 50% or more. The effect is printed as a negative number. The entries come from a sample that favours strong results as a whole.

Each compound was assayed against human ether-à-go-go-related gene (hERG) potassium channel (human, UniProt Q12809) (assay: primary screen, population patch clamp on CHO cells stably expressing hERG; higher = less effect of the substance).
Sequence of human ether-à-go-go-related gene (hERG) potassium channel (Q12809 whole entry, looked up): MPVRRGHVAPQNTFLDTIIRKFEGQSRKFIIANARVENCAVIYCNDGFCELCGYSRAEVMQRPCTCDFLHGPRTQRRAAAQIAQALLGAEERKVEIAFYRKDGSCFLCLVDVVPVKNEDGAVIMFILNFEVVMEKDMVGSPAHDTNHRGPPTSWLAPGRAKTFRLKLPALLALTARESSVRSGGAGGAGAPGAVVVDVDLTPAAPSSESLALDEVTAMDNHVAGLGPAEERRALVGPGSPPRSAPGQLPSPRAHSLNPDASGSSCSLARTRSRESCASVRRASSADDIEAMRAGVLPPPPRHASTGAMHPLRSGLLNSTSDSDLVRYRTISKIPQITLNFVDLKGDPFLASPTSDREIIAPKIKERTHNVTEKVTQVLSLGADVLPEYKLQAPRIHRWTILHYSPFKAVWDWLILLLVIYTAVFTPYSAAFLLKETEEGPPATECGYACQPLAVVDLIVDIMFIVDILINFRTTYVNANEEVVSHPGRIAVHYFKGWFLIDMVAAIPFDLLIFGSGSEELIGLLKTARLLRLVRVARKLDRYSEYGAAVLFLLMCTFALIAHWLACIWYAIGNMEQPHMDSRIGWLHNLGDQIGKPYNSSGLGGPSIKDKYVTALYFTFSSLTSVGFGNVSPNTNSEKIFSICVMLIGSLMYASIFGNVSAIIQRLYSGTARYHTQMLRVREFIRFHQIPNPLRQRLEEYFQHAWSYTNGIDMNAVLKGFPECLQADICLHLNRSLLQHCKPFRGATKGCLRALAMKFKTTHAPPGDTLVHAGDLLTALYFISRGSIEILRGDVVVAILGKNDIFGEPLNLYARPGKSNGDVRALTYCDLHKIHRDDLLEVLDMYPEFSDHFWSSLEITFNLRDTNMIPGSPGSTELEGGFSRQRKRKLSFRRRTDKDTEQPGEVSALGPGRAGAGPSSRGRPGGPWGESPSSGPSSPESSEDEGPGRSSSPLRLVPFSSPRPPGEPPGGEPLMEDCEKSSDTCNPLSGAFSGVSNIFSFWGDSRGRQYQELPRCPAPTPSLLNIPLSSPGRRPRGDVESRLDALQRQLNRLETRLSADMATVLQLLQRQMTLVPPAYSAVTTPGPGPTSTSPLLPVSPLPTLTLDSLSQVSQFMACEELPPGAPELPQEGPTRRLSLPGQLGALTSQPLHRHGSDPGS

Point of comparison: `CCOCCCNC(=O)CN1CCN(Cc2ccccc2C)C1=O`, “hERG current change (%, negative = inhibition) at 1uM” value 4.41%. Against it:
- CCOC(=O)c1csc(NC(C)=O)n1 — higher, 7.33%
- CCCN1CCC(=O)N([C@H](CSc2ccc(OC)cc2)CC(C)C)CC1 — lower, -42.3%
- CC(=O)Nc1ccc(SC[C@H](Cc2ccccc2)N2CCN(CCc3ccccc3)CCC2=O)cc1 — lower, 4.37%
- CCCN1CCC(=O)N([C@H](CSc2ccc(C)cc2)c2ccccc2)CC1 — lower, -76.3%
- CC(=O)Nc1ccc(SC[C@H](c2ccccc2)N2CCN(CCc3ccccc3)CCC2=O)cc1 — lower, -56%
- CCCN1CCC(=O)N([C@H](CSc2ccccc2)CC(C)C)CC1 — lower, -31.8%
- CN1CCC(=O)N([C@H](CSc2ccc(Br)cc2)c2ccccc2)CC1 — lower, -89.8%
- CC(C)CN1CCC(=O)N([C@H](CSc2ccc(Br)cc2)c2ccccc2)CC1 — lower, -21.5%
- CN1CCC(=O)N([C@H](CSc2ccccc2)c2ccccc2)CC1 — lower, -46.4%
- CC(=O)Nc1ccc(SC[C@H](CC(C)C)N2CCN(CCc3ccccc3)CCC2=O)cc1 — lower, -26.2%
- CCCN1CCC(=O)N([C@H](CSc2ccc(OC)cc2)c2ccccc2)CC1 — lower, -81.7%
- CCCN1CCC(=O)N([C@H](CSc2ccc(OC)cc2)Cc2ccccc2)CC1 — lower, -36.3%
- Cc1ccc(SC[C@H](Cc2ccccc2)N2CCN(CCc3ccccc3)CCC2=O)cc1 — higher, 8.27%
- COc1ccc(CNC(=O)c2cc(COc3c(F)cccc3F)on2)cc1OC — higher, 7.12%
- Cc1ccc(NC(=O)/C(C#N)=C/c2ccsc2)c(C)c1 — higher, 15.6%
- Cc1ccc(S(=O)(=O)N(C)c2ccc(C(=O)Nc3c(C)n(C)n(-c4ccccc4)c3=O)cc2)cc1 — lower, 4.15%
- O=C(NNS(=O)(=O)c1ccc(F)cc1)C1CC(c2cccnc2)=NO1 (stereo not drawn) — higher, 14.8%
- O=C(/C(=N\O)n1cncn1)c1ccc(Cl)cc1Cl — higher, 15.2%
- COc1ccc(Cc2nnc(NC(=O)Nc3ccccc3F)s2)cc1 — higher, 15.2%
- Cc1ccccc1OCC(=O)Nc1ccccc1N1CCC(C)CC1 — higher, 18.9%
- O=C1CCCC(O)=C1C1NCCc2ccccc21 (stereo not drawn) — higher, 9.52%
- O=C1CCN(Cc2ccccc2)CCN1[C@H](CSc1ccccc1)c1ccccc1 — lower, 2.25%
- CCCN1CCC(=O)N([C@H](CSc2ccc(Br)cc2)c2ccccc2)CC1 — lower, -17.5%
- O=C1CCN(CCc2ccccc2)CCN1[C@H](CSc1ccc(Br)cc1)c1ccccc1 — lower, -18.8%
- Cc1ccc(SC[C@H](c2ccccc2)N2CCN(CCc3ccccc3)CCC2=O)cc1 — lower, -10.2%
- O=C1CCN(CCc2ccccc2)CCN1[C@H](CSc1ccccc1)c1ccccc1 — lower, -72.2%
- CCCN1CCC(=O)N([C@H](CSc2ccccc2)c2ccccc2)CC1 — lower, -82.2%
- COC(=O)c1ccc(CN2CCN(CCCc3ccccc3)C(CCO)C2)cc1 (stereo not drawn) — lower, -29.1%
- COCCCNC(=O)c1cc(C)nc2ccc(F)cc12 — lower, -1.73%
- CN(C)S(=O)(=O)Oc1ccsc1C(=O)Nc1ccccc1Cl — higher, 5.7%
- COc1ccc(N2CCN(CCCNC(=O)CN3CCN(Cc4ccccc4C)C3=O)CC2)cc1 — lower, -16.7%
- Cc1cccc(CN2CCN(CC(=O)NCc3ccc(F)cc3)C2=O)c1 — higher, 7.12%
- Cc1cccc(CN2CCN(CC(=O)NCCCN3CCCC3=O)C2=O)c1 — higher, 11.8%
- O=C(CN1CCN(Cc2ccc(Cl)cc2)C1=O)NCCCN1CCOCC1 — higher, 4.56%
- Cc1cccc(CN2CCN(CC(=O)NCCCN3CCN(c4ccc(F)cc4)CC3)C2=O)c1 — lower, -54.5%
- O=C(CN1CCN(Cc2ccc(Cl)cc2)C1=O)NCCCN1CCN(c2ccc(F)cc2)CC1 — lower, -36.8%
- Cc1ccccc1CN1CCN(CC(=O)NCCCN2CCN(c3ccc(F)cc3)CC2)C1=O — lower, -52%
- Cc1ccc(CN2CCN(CC(=O)NCCCN3CCN(c4ccc(F)cc4)CC3)C2=O)cc1 — lower, -56.6%
- O=C1NC2CCc3nc4ccccc4c(=O)n3C2=Nc2ccccc21 (stereo not drawn) — lower, -6.24%
- COc1cc2c(=O)n(CCC(=O)NCC3CCCO3)c(=O)n(CC(=O)Nc3ccc(C)c(C)c3)c2cc1OC (stereo not drawn) — higher, 11.6%
- CNC(=O)c1ccccc1NC(=O)c1ccc(C)c(S(=O)(=O)N2CCCCC2)c1 — lower, -2.21%
- CC1(C)C2CC=C(/C=N/NC(=O)C(N)=O)C1C2 (stereo not drawn) — higher, 10.3%
- C/C(Cl)=C/Cn1c(SCC(C)C)nc2c1c(=O)[nH]c(=O)n2C — higher, 10%
- CCOC(=O)C(C)Sc1nc2c(c(=O)[nH]c(=O)n2C)n1CCc1ccccc1 (stereo not drawn) — lower, -5.6%
- CCCCCCn1c(SCC(C)C)nc2c1c(=O)[nH]c(=O)n2C — higher, 10.1%
- CCC(C)Sc1nc2c(c(=O)[nH]c(=O)n2C)n1Cc1ccc(Cl)cc1 (stereo not drawn) — lower, 2.15%
- C/C(Cl)=C/Cn1c(SC(C)C)nc2c1c(=O)[nH]c(=O)n2C — higher, 6.96%
- CCOC(=O)C(C)Sc1nc2c(c(=O)[nH]c(=O)n2C)n1C/C=C(/C)Cl (stereo not drawn) — lower, -62.6%
- CCOC(=O)C(C)Sc1nc2c(c(=O)[nH]c(=O)n2C)n1Cc1ccc(Cl)cc1 (stereo not drawn) — lower, -78.7%
- CCCCCn1c(SC(C)C(C)=O)nc2c1c(=O)[nH]c(=O)n2C (stereo not drawn) — lower, -91.2%
- COC(=O)C(C)Sc1nc2c(c(=O)[nH]c(=O)n2C)n1CCC(C)C (stereo not drawn) — higher, 4.51%
- CCOCCn1c(SC(C)C(C)=O)nc2c1c(=O)[nH]c(=O)n2C (stereo not drawn) — lower, -0.132%
- COC(=O)C(C)Sc1nc2c(c(=O)[nH]c(=O)n2C)n1CCCc1ccccc1 (stereo not drawn) — lower, -70.1%
- CC(C)Sc1nc2c(c(=O)[nH]c(=O)n2C)n1Cc1ccc(Cl)cc1 — lower, 4.3%
- CCN(CC)C(=O)Oc1cc(=O)n(C)c2ccccc12 — higher, 6.19%
- Cc1ccc([C@H]2C(C#N)=C(N)Oc3cc(C)oc(=O)c32)o1 — higher, 12.8%
- O=c1c2ccccc2n2cnnc2n1-c1ccccc1 — lower, 2.26%
- Cc1ccc(NC(=O)C(c2ccc(Cl)cc2)N2CCOCC2)cc1 (stereo not drawn) — higher, 16.1%
- Cc1cc2c(cc(C(=O)OCC(=O)NCc3ccco3)n2C)s1 — higher, 6.5%
- CC1CCCC(NC(=O)CSc2nnnn2C)C1C (stereo not drawn) — higher, 13.2%
- COc1ccc(NC(=O)C2CCCN(S(=O)(=O)c3ccc(Cl)cc3)C2)cc1OC (stereo not drawn) — higher, 10.9%
- CCCCCn1c(=O)c(C(=O)NCc2ccncc2)c(O)c2ccccc21 — lower, 2.72%
- CC(NC(=O)c1ccccc1F)C(=O)O (stereo not drawn) — higher, 16.8%
- C=C(C)COc1ccc(-c2nc(N)ncc2Oc2ccc(OC)cc2)c(O)c1 — lower, -5.45%
- CC(/C=N/NC(=O)c1ccncc1)=C\c1ccco1 — higher, 14.7%
- Cc1ccc(CNC(=O)COc2ccc3c(c2)CCC3)cc1 — lower, -2.48%
- CCOC(=O)C(CC)Sc1nc2c(c(=O)[nH]c(=O)n2C)n1CCc1ccccc1 (stereo not drawn) — lower, -30.9%
- CCOC(=O)C(CC)Sc1nc2c(c(=O)[nH]c(=O)n2C)n1C/C=C(/C)Cl (stereo not drawn) — lower, -56.9%
- CCOC(=O)CSc1nc2c(c(=O)[nH]c(=O)n2C)n1C/C=C(/C)Cl — lower, -7.88%
- COC(=O)CN1C(=O)[C@H]2[C@@H](C3CC3)N3C(=O)CN(Cc4ccc(-c5ccccc5)cc4)C(=O)[C@@]3(Cc3ccccc3)[C@H]2C1=O — higher, 15.6%
- COc1ccccc1Oc1ccc2c(c1)C(=O)N(c1ccc(Br)c3cccnc13)C2=O — lower, 1.75%
- O=C(CN1C(=O)/C(=C2\SC(=S)N(CCS(=O)(=O)O)C2=O)c2ccccc21)Nc1cccc(Br)c1 — lower, -52.8%
- Cc1cccc(NC(=O)CN2C(=O)/C(=C3\SC(=S)N(CC4CCCO4)C3=O)c3ccccc32)c1 (stereo not drawn) — higher, 17.1%
- O=C1/C(=C2\C(=O)N(Cc3ccc(F)cc3)c3ccccc32)SC(=S)N1CCS(=O)(=O)O — higher, 10.6%
- O=C(NCC1(N2CCCCC2)CCCCC1)c1cccc(NS(=O)(=O)c2ccccc2)c1 — lower, -34%
- Cc1ccc(S(=O)(=O)Nc2cccc(C(=O)NCC3(N4CCCCC4)CCCCC3)c2)cc1F — lower, -76.4%
- Cc1cccc(NS(=O)(=O)c2cccc(C(=O)NCC3(N4CCCCC4)CCCCC3)c2)c1 — lower, -45.1%
- Cn1cc(CN2CCc3c([nH]c4ccccc34)C2C(C)(C)C)cn1 (stereo not drawn) — lower, -3.25%
- CCCc1nc2c(o1)CC(CC(C)SCC)CC2=O (stereo not drawn) — lower, -11.3%
- C=C(C)CSc1nc(N)c2c(C)c(C)sc2n1 — higher, 10.3%
- O=C(NC1CCCN(Cc2ccc(Cl)cc2)C1)c1c(F)cccc1F (stereo not drawn) — higher, 17.1%
- CC(C)Cc1ccc(CN2CCCC(NC(=O)c3ccnn3C)C2)cc1 (stereo not drawn) — lower, -50.4%
- O=C(NC1CCCN(Cc2ccc(Cl)cc2)C1)c1c(F)ccc(F)c1F (stereo not drawn) — lower, -55.4%
- O=C(NC1CCCN(Cc2ccc(Cl)cc2)C1)c1cccc(F)c1 (stereo not drawn) — lower, -18.6%
- CC(C)Cc1ccc(CN2CCCC(NC(=O)c3ccoc3)C2)cc1 (stereo not drawn) — lower, -7.26%
- Cc1occc1C(=O)NC1CCCN(Cc2ccc(CC(C)C)cc2)C1 (stereo not drawn) — higher, 6.64%
